Our source for the inhibition values is PubChem BioAssay.

Experiment [1] has as its system transactivating tegument protein VP16 (Human herpesvirus 1). Description: VP16 transactivation reporter inhibitors, counter-screen for SRC2 inhibitor project, cell-based, luminescence, single concentration (AID 652007). As to conditions: cell-based VP16 transactivation luciferase reporter, at 8.9 µM, hits give high values.
The target of experiment [2] is Nuclear receptor coactivator 2 (Homo sapiens) (UniProt Q15596). In words: SRC2 coactivator transcriptional activity inhibitors, confirmation, cell-based, luminescence, HEK293, triplicate (AID 652008;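 active = mean inhibition above 46.5%, the solvent-only control mean plus 3 SD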;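 note: 0% = DMSO-treated cells and 100% = Gossypol at 36 µM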). Particulars: HEK293 GAL4-SRC2 luciferase reporter, at 8.9 µM, hits give high values. (Reporter assays use an easily measured gene product as a stand-in for the process of interest.)

Unmarked numbers belong to inactive results. The source made the active and inactive calls. Cut-off read from the data, not from the text of the source, unless noted: active = inhibition above about 36%; inactive = the rest.

Chain of Nuclear receptor coactivator 2 (Homo sapiens) (Q15596 whole entry, looked up, the tested form may be a part): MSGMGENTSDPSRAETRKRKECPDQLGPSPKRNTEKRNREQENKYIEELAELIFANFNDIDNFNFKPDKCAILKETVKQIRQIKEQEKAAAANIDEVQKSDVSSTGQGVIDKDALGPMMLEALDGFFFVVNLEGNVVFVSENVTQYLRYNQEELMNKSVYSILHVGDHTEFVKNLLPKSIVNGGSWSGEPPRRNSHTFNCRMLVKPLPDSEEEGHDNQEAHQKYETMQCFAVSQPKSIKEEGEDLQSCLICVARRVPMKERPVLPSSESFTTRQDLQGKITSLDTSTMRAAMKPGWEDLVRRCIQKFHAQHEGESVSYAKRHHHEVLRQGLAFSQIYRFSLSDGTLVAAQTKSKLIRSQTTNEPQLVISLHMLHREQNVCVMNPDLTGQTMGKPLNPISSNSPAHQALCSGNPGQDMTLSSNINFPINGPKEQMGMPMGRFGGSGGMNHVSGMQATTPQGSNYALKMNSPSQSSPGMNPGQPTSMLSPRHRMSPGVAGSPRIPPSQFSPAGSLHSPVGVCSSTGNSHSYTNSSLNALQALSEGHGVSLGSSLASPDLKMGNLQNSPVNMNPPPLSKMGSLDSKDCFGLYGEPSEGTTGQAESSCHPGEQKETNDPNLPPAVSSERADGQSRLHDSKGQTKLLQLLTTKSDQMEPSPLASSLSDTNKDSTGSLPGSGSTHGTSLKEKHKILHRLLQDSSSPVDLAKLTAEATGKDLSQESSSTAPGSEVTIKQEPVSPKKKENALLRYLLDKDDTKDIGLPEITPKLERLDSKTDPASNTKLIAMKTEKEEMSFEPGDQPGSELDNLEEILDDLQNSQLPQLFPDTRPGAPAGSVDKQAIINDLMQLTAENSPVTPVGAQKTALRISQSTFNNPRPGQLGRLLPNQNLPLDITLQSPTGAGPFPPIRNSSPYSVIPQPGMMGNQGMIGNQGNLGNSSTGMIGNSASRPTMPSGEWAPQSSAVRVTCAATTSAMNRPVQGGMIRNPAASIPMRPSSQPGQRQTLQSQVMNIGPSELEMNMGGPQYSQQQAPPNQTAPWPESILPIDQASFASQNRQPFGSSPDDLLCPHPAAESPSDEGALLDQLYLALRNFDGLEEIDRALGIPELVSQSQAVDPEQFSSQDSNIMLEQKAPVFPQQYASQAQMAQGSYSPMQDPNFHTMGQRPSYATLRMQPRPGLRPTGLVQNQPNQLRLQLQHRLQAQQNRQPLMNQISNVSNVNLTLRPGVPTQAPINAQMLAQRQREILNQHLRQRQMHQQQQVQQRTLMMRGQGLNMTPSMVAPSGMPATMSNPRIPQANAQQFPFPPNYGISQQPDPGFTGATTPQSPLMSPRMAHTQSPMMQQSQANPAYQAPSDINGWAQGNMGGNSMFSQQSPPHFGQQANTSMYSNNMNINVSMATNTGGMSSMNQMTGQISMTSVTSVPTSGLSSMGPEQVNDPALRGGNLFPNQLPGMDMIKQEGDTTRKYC

As to `O=C(Nc1ncc([N+](=O)[O-])s1)c1ccc2c(c1)OCO2`, the inhibition – broadly, the relative decrease from the control value, in per cent – in experiment [1] is -5.69%; in experiment [2], 37.6%.
In the same order, the values of `C[C@H]1CCC[C@@H](O)CC(=O)c2c(O)cc(O)cc2CC(=O)O1` are 24% and 32.3%.
For `CCC(C)c1ccc(C(C)NC(=S)NC2CCCCC2)cc1` (stereo not given) the same measures were -0.76% and 22.8%.
For `CCOC(=O)c1c(NC(=O)/C=C/C(=O)O)sc(C)c1-c1ccc(C(C)(C)C)cc1` the same measures were 32.9% and 17.2%.
For `COc1ccc(N(C(=O)CCl)C(C(=O)NCCc2ccccc2)c2cccs2)cc1` (stereo not given), the inhibition in experiment [1] is 32.7%; in experiment [2] it was 58.1% (active).
For `CS(=O)(=O)N(Cc1ccccc1Cl)c1ccc(C(=O)NCc2cccnc2)cc1` the same measures were -10.9% and 35.5%.
For `CC(C)N(C(=O)[C@H]1C[C@H](CC(=O)NCCc2ccccn2)C(=O)N2CCc3c([nH]c4cc(-c5ccco5)ccc34)[C@]12C)C(C)C` the same measures were -4.18% and -6.81%.
In the same order, the values of `CCN(CC)S(=O)(=O)c1ccc(NC2c3ccccc3C(=O)N2Cc2ccco2)cc1` (stereo not given) are -12.8% and -30.1%.
For `Cn1nnnc1Sc1ncnc2scc(-c3cccc(C(F)(F)F)c3)c12`, the inhibition in experiment [1] was 36.9% (active); in experiment [2], 52.3% (active).
For `Cc1c(CCC(=O)N[C@@H](C)C(=O)O)c(=O)oc2c(C)c3oc4c(c3cc12)CCCC4` the same measures were 25% and 27.4%.
In the same order, the values of `COc1ccc(S(=O)(=O)Nc2cc(Sc3ncn[nH]3)c(O)c3ccccc23)cc1` are 26.7% and 10.1%.
In the same order, the values of `OC[C@@H]1CN(Cc2ccc(-c3ccccc3)cc2)C[C@H](n2cnc3c(NCc4ccc(F)cc4)ncnc32)O1` are 20.8% and 22.9%.
With `O=C1/C(=C/c2ccncc2)CCC/C1=C\c1ccncc1`, the values for the inhibition in experiment [1] and in experiment [2] were 89.1% (active) and 98.1% (active), respectively.
In the same order, the values of `COc1ccc(NC(=O)CSCC(=O)Nc2ccccc2C(=O)N2CCCCC2)cc1` are -8.77% and -20.5%.
On to `CCOc1ccc(NC(=O)CN(C)C(=O)c2cn(-c3ccccc3)nc2-c2cccs2)cc1OCC`, for which the inhibition in experiment [1] was -4.29%; in experiment [2], 16%.
In the same order, the values of `C=CCOc1ccccc1CN1CCC(Cc2ccccc2)CC1` are 8.57% and -13.5%.
For `COc1ccccc1/C=C1\SC(=S)N(CCC(=O)NCCCn2ccnc2)C1=O` the same measures were -0.06% and 1.79%.
In the same order, the values of `CCCN1C(=O)C2C(C(=O)Nc3cccc(OC)c3)C3C=CC2(O3)C1C(=O)NC1CCCCC1` (stereo not given) are -13.7% and -16.6%.
For the molecule `O=C(Cc1ccc(-c2ccccc2)cc1)NNC(=S)NCc1ccco1`, the inhibition was -22.3% in experiment [1] and -9.18% in experiment [2].
In the same order, the values of `CC(=O)Nc1cccc(-c2cc(NC(C)=O)c3ncc(-c4ccccc4)n3c2)c1` are -11.4% and 2.68%.
Take `O=C(Nc1nccs1)c1cc([N+](=O)[O-])ccc1Cl`: the inhibition in experiment [1] is 12.7%; in experiment [2], 42.9%.
For the molecule `COc1ccc(OC)c(NC(=O)C(C)OC(=O)c2cc3ccccc3[nH]2)c1` (stereo not given), the inhibition in experiment [1] was -2.68%; in experiment [2], 17.6%.
With `CN1C(=O)C(c2cn(C)c3ccccc23)(c2cn(C)c3ccccc23)c2cc(F)ccc21`, the inhibition was 11.8% in experiment [1] and -37.4% in experiment [2].
In the same order, the values of `CCN(CC)S(=O)(=O)c1cccc(-n2c(O)c(C=Nc3ccccc3C(=O)O)c3ccccc3c2=O)c1` are -0.6% and 21.9%.
For `CCOc1ccc(-c2nc(CSCC(=O)NCc3ccco3)c(C)o2)cc1` the same measures were -11.2% and 37%.
For `CCOc1ccc(-c2cc(CCCC(=O)NCCc3ccccc3)no2)cc1` the same measures were 6.55% and 44.9%.
On to `O=C(NN1CCOCC1)c1ccco1`, for which the inhibition was -7.57% in experiment [1] and -31.5% in experiment [2].
In the same order, the values of `CC(c1ccccc1)N1CCN(C(=O)CCl)CC1` (stereo not given) are 17.4% and 43.9%.
In the same order, the values of `O=C(O)C1(Nc2ccc(Br)cc2)CCCC1` are -19.4% and -11.7%.
`C=CCc1cccc2cc(C(=O)Nc3ccc(CC(=O)O)cc3)c(=O)oc12`: the figures for the inhibition in experiment [1] and in experiment [2] were 12% and 25.6%, respectively.
In the same order, the values of `CCOc1ccc(-c2nc(CSCC(=O)N3CCN(c4cccc(OC)c4)CC3)c(C)o2)cc1` are 23.2% and 49.8% (active).
For `CCOC(=O)C1CCN(C(=O)CCc2c(C)nc3cc(-c4ccccc4)nn3c2C)CC1` the same measures were -24.4% and 48.5% (active).
In the same order, the values of `COc1cc(NC(=O)c2cccs2)c(C(=O)OCC(=O)c2cc(C)n(-c3ccccc3)c2C)cc1OC` are 27.5% and 67% (active).
Consider `CCCCC(=O)NC(c1ccccc1OC)c1ccc2cccnc2c1O` (stereo not given), for which the inhibition was -16.1% in experiment [1] and 28.1% in experiment [2].
In the same order, the values of `Cn1c(=O)c2c(ncn2CCOc2cccc(Br)c2)n(C)c1=O` are 2.33% and 2.64%.
Take `CCCC(=O)Nc1cccc(NC(=O)c2ccccc2Br)c1`: the inhibition in experiment [1] was -0.46%; in experiment [2], -17.8%.
In the same order, the values of `[2H]C(CCOS(N)(=O)=O)c1ccc(C(C)(C)C)cc1` (stereo not given) are 13.7% and 41.4%.
With `COc1cc(OC)c(CN2CCc3c([nH]c4ccccc34)C2)cc1Br`, the inhibition is -7.11% in experiment [1] and -4.79% in experiment [2].
Regarding `Brc1cccc(-c2cnc3n2CCCCC3)c1`, the inhibition in experiment [1] was 12.6%; in experiment [2] it was 29.2%.
For `C=CCNC(=S)NCc1ccccc1` the same measures were -11.1% and -24.7%.
In the same order, the values of `CC(C)=C1C2CCC1C1C(=O)N(c3nccs3)C(=O)C21` (stereo not given) are 12.1% and 6.16%.
In the same order, the values of `COc1ccc(S(=O)(=O)N2c3ccc(F)cc3CCC2C)cc1` (stereo not given) are -6.76% and 1.23%.
As for `CCCc1ncc(CN2CCC(C(=O)Nc3cccc(-c4cscn4)c3)CC2)cn1`, the inhibition in experiment [1] is 12.2%; in experiment [2], 15.5%.
In the same order, the values of `O=C(CCl)N(c1ccccc1)c1ccccc1` are 9.78% and 44.2%.
As for `Oc1ccc(N=Nc2ccc3c(c2)OCCO3)c(O)c1`, the inhibition in experiment [1] is -71.4%; in experiment [2] it was 35.1%.
